In PubChem BioAssay:

Assay: JC-1 mitochondrial signal, unstimulated myeloma cells – cell-based, JC-1 fluorescence, RPMI8226, 24 h, 100 nL compound, profiling panel (AID 1169); further: test concentration not given here
Details: JC-1 mitochondrial potential fluorescence, higher = more signal

Structure (SMILES) | z-score
Cc1cc(C)c(C(O)C2C=CC3C(=O)N(c4ccccc4)C(=O)C3N2Nc2ccccc2)c(C)c1 (configuration not stated) | -0.225
O=C1O[C@H](c2ccccc2)[C@H](c2ccccc2)N2[C@H]1[C@@H](C(=O)N1CCN(c3ncccn3)CC1)[C@]1(C(=O)Nc3ccc(C#CCCO)cc31)[C@H]2c1ccc(OCCO)cc1 | -0.883
O=C1CSC(c2cccc([N+](=O)[O-])c2)N1c1ccccc1 (configuration not stated) | 0.0369
COC(=O)C(CC#Cc1ccc2c(c1)[C@]1(C(=O)N2)[C@H](c2ccc(O)cc2)N2[C@H](c3ccccc3)[C@H](c3ccccc3)OC(=O)[C@H]2[C@@H]1C(=O)O)C(=O)OC | 0.491
COCCCNC(=O)[C@@]1(Cc2ccccc2I)c2ccccc2C(=O)N(Cc2ccccc2Cl)[C@H]1c1ccc(CO)cc1 | -0.778
COC(=O)[C@]1(Cc2ccccc2CN=[N+]=[N-])N=C(c2ccc(OCCCO)cc2)O[C@@H]1c1ccccc1 | -1.05
CN(C)CCCCCCNC(=O)[C@@H]1C[C@@H]2C(=O)NCC(=O)N2[C@@H]1c1ccc(O)cc1 | 0.3
COC(=O)c1ccc(OC)c(/C=C\CC(CCc2ccccc2)OC(=O)c2ccncc2)c1 (configuration not stated) | -0.745
CCOC(=O)C[C@H]1[C@H](OC(=O)Cc2ccc3c(c2)OCO3)[C@@H](NC(=O)c2ccccc2)c2cc(OCCCO)ccc2N1C(=O)c1ccc2ccccc2n1 | -0.156
CCCNC(=O)[C@@]1(Sc2ccc(C)cc2)CC(=O)N(Cc2ccccc2)[C@@H]1c1ccc(CO)cc1I | -0.935
CC1(C)[C@@H]2CC(C(O)C3C=CC4C(=O)N(c5ccccc5)C(=O)C4N3Nc3ccccc3F)=C[C@@H]1C2 (some centres not stated) | 0.157
COc1ccc(C#Cc2ccc3c(c2)[C@]2(C(=O)N3)[C@H](C(N)=O)[C@H]3C(=O)O[C@H](c4ccccc4)[C@H](c4ccccc4)N3[C@@H]2c2ccc(O)cc2)cc1 | -1.1
COc1ccc([Si](C)(C)[C@@H]2[C@@H](CCO)O[C@]3(C(=O)N(Cc4ccc(N5C(=O)c6ccccc6Oc6ccccc65)cc4)c4ccccc43)[C@H]2C)cc1 | -1.06
NC(=O)NCC#Cc1ccc2c(c1)[C@]1(C(=O)N2)[C@H](c2ccc(O)cc2)N2[C@H](c3ccccc3)[C@H](c3ccccc3)OC(=O)[C@H]2[C@@H]1C(=O)NC[C@H](O)c1ccccc1 | -0.888
CO[C@H]1O[C@H](CO)[C@@H](OC(=O)c2ccc(Br)cc2)[C@@H]2OC(=O)[C@H](Cc3cccc(Br)c3)C/C=C/C[C@@H](Cc3cccc(Br)c3)C(=O)O[C@@H]12 | 0.229
CO[C@H]1O[C@H](CO)[C@@H](OC(=O)Nc2cccc(F)c2)[C@H](OC(=O)Nc2ccc3c(c2)OCO3)[C@H]1OC(=O)Nc1ccc2c(c1)OCO2 | -0.313
CC(C)C[C@H]1NC(=O)[C@H](C)NC(=O)[C@@]23C(=O)N[C@@H](Cc4ccccc4)C2[C@H](C)[C@@]2(C)O[C@H]2C3/C=C/C/C=C\CNC1=O (some centres not stated) | -0.0616
Cc1ccc(C(C)CC(O)C2C=CC3C(=O)N(Cc4ccccc4)C(=O)C3N2n2cnnc2)o1 (configuration not stated) | -0.168
COCCCNC(=O)[C@@]1(Cc2ccccc2)COC(c2ccc(OCCCO)cc2)=N1 | -0.367
O=C1c2ccccc2[C@](Cc2ccccc2I)(C(=O)NC2CC2)[C@H](c2ccc(CO)cc2)N1Cc1ccccc1Cl | -0.332
CCOC(=O)C[C@H]1[C@H](OC(=O)Cc2ccc3c(c2)OCO3)[C@@H](NC(=O)c2ccccc2)c2cc(OCCCO)ccc2N1C(=O)c1ccccc1 | 0.684
CCOC(=O)C1=CC[C@@H](c2ccc(N(CC)CC)cc2)N(S(=O)(=O)c2ccc(C)cc2)[C@H]1c1ccc([N+](=O)[O-])cc1 | -0.673
COC(=O)C(CC#Cc1ccc2c(c1)[C@]1(C(=O)N2)[C@H](C(=O)N2CCc3cc(OC)c(OC)cc3C2)[C@H]2C(=O)O[C@H](c3ccccc3)[C@H](c3ccccc3)N2[C@@H]1c1ccc(OCCO)cc1)C(=O)OC | -0.678
CC(C)N1C(=O)c2ccccc2[C@](C)(C(=O)O)[C@@H]1c1ccc(CO)cc1 | 0.663
C=CCC(OC(C)=O)[C@@H]1[C@@H](N(Cc2ccc(-c3ccccc3)cc2)C(=O)c2cccc3ccccc23)c2cc(OCCCO)ccc2N1C(=O)c1ccc2ccccc2n1 (some centres not stated) | -0.0127
[N-]=[N+]=Nc1ccccc1[C@H]1OC(c2ccc(OCCCO)cc2)=N[C@@]1(Cc1ccccc1)C(=O)NCc1ccccc1 | -1.16
COCCCNC(=O)[C@]1(CCS(=O)(=O)c2ccccc2)N=C(c2ccc(OCCCO)cc2)O[C@@H]1c1ccccc1 | -0.74
